# From the supplement of paper PMC6897291
# Counter-ions that a name gives are not always drawn.
# Test system: U-2932
# Assay: growth inhibition by drug alone (1 - RLU/untreated control) (fraction); higher = stronger inhibition
# Details: 177Lu-lilotomab satetraxetan 0 ug/ml
# Method: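 U-2932 ABC-DLBCL cells were pretreated or not for 18 h with 1 ug/ml 177Lu-lilotomab satetraxetan (600 MBq/mg), washed and seeded (3000 cells/well) on 384-well plates pre-printed with the Selleck Cambridge Cancer Compound library. Viability was read by RealTime-Glo luminescence on days 3-6 after seeding. Effect = 1 - RLU/mean RLU of the 48 untreated no-drug control wells per plate; Bliss score = (M-E)/(1-Fa), with E the expected Bliss-additive effect.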
Structure (SMILES),"growth inhibition by drug alone (10 nM, time (day): 3)","growth inhibition by drug alone (10 nM, time (day): 4)","growth inhibition by drug alone (10 nM, time (day): 5)","growth inhibition by drug alone (10 nM, time (day): 6)","growth inhibition by drug alone (1000 nM, time (day): 3)","growth inhibition by drug alone (1000 nM, time (day): 4)","growth inhibition by drug alone (1000 nM, time (day): 5)","growth inhibition by drug alone (1000 nM, time (day): 6)"
O=C(O)C1(C(=O)O)CCC1.[NH2-].[NH2-].[Pt+2] [Carboplatin],0.0266,-0.0103,-0.0119,-0.000763,-0.0124,-0.0343,-0.0455,0.00969
COc1cc2c(NC3CCN(C)CC3)nc(N3CCCN(C)CC3)nc2cc1OCCCN(C)C,0.0324,-0.0188,-0.094,-0.326,-0.0483,-0.0744,-0.125,-0.235
O=C(c1ccc(OCCN2CCCCC2)cc1)c1c(-c2ccc(O)cc2)sc2cc(O)ccc12 [Evista (Raloxifene Hydrochloride)],0.0697,0.04,-0.0859,-0.131,-0.0629,-0.0257,-0.102,-0.132
O=C(/C=C/C#Cc1cccc(NS(=O)(=O)c2ccccc2)c1)NO [Oxamflatin],0.0723,0.054,0.00482,-0.0197,0.851,0.808,0.766,0.702
Cc1ccc([N+](=O)[O-])cc1S(=O)(=O)N(C)/N=C/c1cnc2ccc(Br)cn12,0.343,0.311,0.248,0.226,0.963,0.969,0.976,0.979
